Measured values from PubChem BioAssay (NCI).
Compounds without any hit were thinned out: in the full panel of roughly 83,000, 20% have a hit.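 For each line, cells grew in 96-well plates with the test compound present at a single concentration for 48 hours.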 Calls of active or inactive are those of the source. How the source made its calls: active means growth percent below 10; inactive means the rest.

Experiments:
Experiment in all cases: NCI-60 one-dose screen, 48 h (100 = growth as untreated, 0 = no growth, -100 = all killed)
Conditions in all cases: 10 µM unless noted
RPMI-8226 leukemia = system: RPMI-8226 leukemia
OVCAR-8 ovarian = system: OVCAR-8 ovarian
OVCAR-4 ovarian = system: OVCAR-4 ovarian
SK-OV-3 ovarian = system: SK-OV-3 ovarian
IGROV1 ovarian = system: IGROV1 ovarian
HS 578T breast = system: HS 578T breast
NCI/ADR-RES ovarian = system: NCI/ADR-RES ovarian
OVCAR-3 ovarian = system: OVCAR-3 ovarian
OVCAR-5 ovarian = system: OVCAR-5 ovarian
T-47D breast = system: T-47D breast

Measured: growth

Cc1cc(CC(=O)O)n(C)c1C(=O)c1ccc(Cl)cc1
inactive: RPMI-8226 leukemia 103% | OVCAR-8 ovarian 97.7% | OVCAR-4 ovarian 119% | SK-OV-3 ovarian 119% | IGROV1 ovarian 114% | HS 578T breast 110% | NCI/ADR-RES ovarian 97.8%

CSc1ccc2c(c1)N(CCC1CCCCN1C)c1ccccc1S2 (stereo not given)
inactive: RPMI-8226 leukemia 26.3% | OVCAR-8 ovarian 69.9% | OVCAR-4 ovarian 64% | SK-OV-3 ovarian 81% | IGROV1 ovarian 36.4% | OVCAR-3 ovarian 92.3% | HS 578T breast 47.6% | NCI/ADR-RES ovarian 65.6%

CC[C@]1(O)CC2CN(CCc3c([nH]c4ccccc34)[C@@](C(=O)OC)(c3cc4c(cc3OC)N(C)[C@H]3[C@@](O)(C(=O)OC)[C@H](OC(C)=O)[C@]5(CC)C=CCN6CC[C@]43[C@@H]65)C2)C1 (stereo not given in full)
active: RPMI-8226 leukemia 2.81% | SK-OV-3 ovarian 6.74% | OVCAR-3 ovarian -56% | NCI/ADR-RES ovarian -17.4%
inactive: OVCAR-8 ovarian 12.6% | OVCAR-4 ovarian 33.2% | IGROV1 ovarian 15.9% | HS 578T breast 29.7%

CC1CC(C)/C(=N/NC(N)=O)C(C(O)CC2CCC(=O)NC2=O)C1 (stereo not given)
inactive: RPMI-8226 leukemia 50.4% | OVCAR-5 ovarian 52.1% | OVCAR-4 ovarian 57.7% | SK-OV-3 ovarian 49.2% | IGROV1 ovarian 30.1% | OVCAR-3 ovarian 53.6% | HS 578T breast 10% | NCI/ADR-RES ovarian 42.6% | T-47D breast 42.5%

Cc1cc(C(C)(C)C)cc(C)c1CC1=NCCN1
inactive: RPMI-8226 leukemia 114% | OVCAR-8 ovarian 107% | OVCAR-4 ovarian 117% | SK-OV-3 ovarian 124% | IGROV1 ovarian 108% | OVCAR-3 ovarian 112% | HS 578T breast 102% | NCI/ADR-RES ovarian 101%

COc1ccc(-c2nn(-c3cccc(Cl)c3)cc2C2CC(c3ccccc3)=NN2C(C)=O)cc1 (stereo not given)
inactive: RPMI-8226 leukemia 97.6% | OVCAR-5 ovarian 80.9% | OVCAR-4 ovarian 23.3% | SK-OV-3 ovarian 32.2% | IGROV1 ovarian 57% | OVCAR-3 ovarian 80.6% | HS 578T breast 43.2% | NCI/ADR-RES ovarian 74.3% | T-47D breast 44.7%

Cc1ccsc1/C=C/C1=NCCCN1C
inactive: RPMI-8226 leukemia 100% | OVCAR-5 ovarian 111% | OVCAR-4 ovarian 102% | SK-OV-3 ovarian 103% | IGROV1 ovarian 101% | OVCAR-3 ovarian 108% | HS 578T breast 115% | NCI/ADR-RES ovarian 107% | T-47D breast 93.9%

CCCCOc1ccc(C(C)(C)c2ccc(OCCCC)cc2)cc1
inactive: RPMI-8226 leukemia 91% | OVCAR-5 ovarian 109% | OVCAR-4 ovarian 108% | SK-OV-3 ovarian 94.6% | IGROV1 ovarian 103% | OVCAR-3 ovarian 106% | HS 578T breast 105% | NCI/ADR-RES ovarian 101% | T-47D breast 90.2%

O=[P@@]1(c2ccccc2)O[C@H](COCc2ccccc2)[C@@H](OCc2ccccc2)[C@H](OCc2ccccc2)[C@H]1NCc1ccccc1
active: RPMI-8226 leukemia 5.97%
inactive: OVCAR-8 ovarian 23.7% | OVCAR-5 ovarian 11.8% | SK-OV-3 ovarian 41.7% | OVCAR-3 ovarian 18.6% | HS 578T breast 49.9% | NCI/ADR-RES ovarian 12.5% | T-47D breast 15.9%

Cc1cc2c(C#N)n3c(c2cc1C)C(=O)C(c1ccccc1)Oc1ccccc1-3 (stereo not given)
inactive: RPMI-8226 leukemia 29.6% | OVCAR-5 ovarian 48.6% | OVCAR-4 ovarian 22.4% | SK-OV-3 ovarian 39.6% | IGROV1 ovarian 48.8% | OVCAR-3 ovarian 25.3% | HS 578T breast 46.2% | NCI/ADR-RES ovarian 25.8% | T-47D breast 15.2%

Nc1ccc(S(=O)(=O)Nc2ncccn2)cc1
inactive: RPMI-8226 leukemia 112% | OVCAR-8 ovarian 102% | OVCAR-4 ovarian 112% | SK-OV-3 ovarian 116% | IGROV1 ovarian 116% | OVCAR-3 ovarian 115% | HS 578T breast 133% | NCI/ADR-RES ovarian 105%

COc1cc(C(=O)/C=C/c2cccnc2Nc2ccccc2)cc(OC)c1OC
inactive: HS 578T breast 24.2% | NCI/ADR-RES ovarian 13.4%
active: RPMI-8226 leukemia -40.3% | OVCAR-5 ovarian -71.2% | OVCAR-4 ovarian -92.4% | SK-OV-3 ovarian -3.48% | IGROV1 ovarian -38.2% | OVCAR-3 ovarian -98.5% | T-47D breast -39.8%

CSC1=Nc2c(c(C)c(-c3ccccc3)n2CCCN2CCCCC2)C2=NC(=O)C[C@H](C)N12
active: RPMI-8226 leukemia -51.1% | T-47D breast -2.25%
inactive: OVCAR-5 ovarian 83.1% | OVCAR-4 ovarian 43.6% | SK-OV-3 ovarian 26.9% | IGROV1 ovarian 22.6% | OVCAR-3 ovarian 24.5% | HS 578T breast 11% | NCI/ADR-RES ovarian 82.4%

Oc1ccc(Cc2ccc(O)c(C3CC(c4ccc(Cl)cc4)=NN3)c2)cc1C1CC(c2ccc(Cl)cc2)=NN1 (stereo not given)
active: OVCAR-3 ovarian 10% | NCI/ADR-RES ovarian 4.68%
inactive: RPMI-8226 leukemia 17.4% | OVCAR-5 ovarian 37.8% | OVCAR-4 ovarian 43.5% | SK-OV-3 ovarian 50.5% | IGROV1 ovarian 18.5% | HS 578T breast 13.8% | T-47D breast 38.3%

COc1ccc2[nH]c(-c3ccccc3)cc2c1
inactive: RPMI-8226 leukemia 48.5% | OVCAR-5 ovarian 109% | OVCAR-4 ovarian 81.3% | SK-OV-3 ovarian 110% | IGROV1 ovarian 100% | OVCAR-3 ovarian 101% | HS 578T breast 105% | NCI/ADR-RES ovarian 113% | T-47D breast 72%

COc1c(C)c2c(c(O)c1C/C=C(\C)CCC(=O)OCCN1CCOCC1)C(=O)OC2
inactive: RPMI-8226 leukemia 16% | OVCAR-8 ovarian 16.9% | OVCAR-5 ovarian 36.8% | SK-OV-3 ovarian 31.4% | OVCAR-3 ovarian 36.1% | HS 578T breast 50.4% | NCI/ADR-RES ovarian 21.5% | T-47D breast 29.3%

Nc1ccc(C2=Nc3cccc4cccc(c34)S2)cc1
active: T-47D breast 8.57%
inactive: RPMI-8226 leukemia 81.8% | OVCAR-5 ovarian 73.2% | OVCAR-4 ovarian 85.3% | SK-OV-3 ovarian 103% | IGROV1 ovarian 67.5% | OVCAR-3 ovarian 87.9% | HS 578T breast 92.2% | NCI/ADR-RES ovarian 107%

COc1ccc(-c2c(-c3cc(OC)c(OC)c(OC)c3)noc2N)cc1
inactive: RPMI-8226 leukemia 10.9% | OVCAR-8 ovarian 24.9% | OVCAR-4 ovarian 38.8% | SK-OV-3 ovarian 20.6% | IGROV1 ovarian 22.4% | HS 578T breast 30% | NCI/ADR-RES ovarian 11.1% | T-47D breast 61.2%
active: OVCAR-3 ovarian -29.7%

CCOc1cc(-c2ccc[nH]2)[nH]c1/C=C1\N=C(C)C(C(=O)OC)=C1C
active: RPMI-8226 leukemia -40.5% | OVCAR-5 ovarian -67.6% | OVCAR-4 ovarian -38.6% | SK-OV-3 ovarian -63.7% | IGROV1 ovarian -45% | OVCAR-3 ovarian -89.2% | HS 578T breast -23.3% | NCI/ADR-RES ovarian -58.7% | T-47D breast -63.8%

C=C(C)[C@@H]1C/C=C(/C=O)CC[C@@H]2O[C@@]2(C)CC/C=C(\C)CC1
inactive: OVCAR-5 ovarian 97.2% | OVCAR-4 ovarian 122% | SK-OV-3 ovarian 106% | IGROV1 ovarian 986% | OVCAR-3 ovarian 110% | HS 578T breast 126% | NCI/ADR-RES ovarian 115% | T-47D breast 101%
active: RPMI-8226 leukemia -7.67%

O=C1N(C2CCCCC2)C(=O)N1C1CCCCC1
inactive: OVCAR-5 ovarian 28.9% | SK-OV-3 ovarian 71.8% | OVCAR-3 ovarian 59.7% | NCI/ADR-RES ovarian 35.5% | T-47D breast 43.7%
active: RPMI-8226 leukemia -16.7% | HS 578T breast -2.96%

N#CCNc1ccccc1N
inactive: OVCAR-8 ovarian 93.1% | OVCAR-5 ovarian 109% | OVCAR-4 ovarian 97.2% | SK-OV-3 ovarian 84.5% | IGROV1 ovarian 89.3% | OVCAR-3 ovarian 101% | HS 578T breast 91.8% | NCI/ADR-RES ovarian 95.5% | T-47D breast 59.9%

COc1cc(/C=C2\COc3ccc(O)cc3C2=O)cc(OC)c1
inactive: OVCAR-8 ovarian 40.4% | OVCAR-5 ovarian 73.7% | OVCAR-4 ovarian 93.4% | SK-OV-3 ovarian 91.7% | IGROV1 ovarian 73.2% | OVCAR-3 ovarian 37.1% | HS 578T breast 77.4% | NCI/ADR-RES ovarian 65.8% | T-47D breast 60.3%

CC12CCC3C(CCC4CC(=O)/C(=C\O)CC43C)C1CCC(=O)O2 (stereo not given)
inactive: OVCAR-8 ovarian 101% | OVCAR-5 ovarian 95.7% | OVCAR-4 ovarian 112% | SK-OV-3 ovarian 128% | IGROV1 ovarian 95.1% | OVCAR-3 ovarian 114% | NCI/ADR-RES ovarian 96.1% | T-47D breast 117%

COc1ccc(/C(=C2\O[C@@H]([C@H](O)CO)[C@H]3OC(C)(C)O[C@@H]23)c2cc(OC)c(OC)c(OC)c2)cc1O
inactive: RPMI-8226 leukemia 73.3% | OVCAR-5 ovarian 90% | OVCAR-4 ovarian 104% | SK-OV-3 ovarian 106% | IGROV1 ovarian 100% | OVCAR-3 ovarian 97.4% | NCI/ADR-RES ovarian 24.5% | T-47D breast 102%

CC1SC(c2c(Cl)cccc2Cl)N(NC(=O)c2[nH]c3ccc(F)cc3c2-c2ccccc2)C1=O (stereo not given)
inactive: OVCAR-8 ovarian 33.1% | OVCAR-5 ovarian 78.3% | SK-OV-3 ovarian 19.1%
active: OVCAR-4 ovarian -54.7% | IGROV1 ovarian -6.28% | OVCAR-3 ovarian -62.2% | HS 578T breast -8.04% | T-47D breast 2.88%

CCCCCCCC/C=C\CCCCCCCCOc1ccccc1CC(=O)NCC[N+]1(C)CCCC1
inactive: OVCAR-8 ovarian 80.9% | OVCAR-5 ovarian 62.1% | OVCAR-4 ovarian 86.8% | SK-OV-3 ovarian 89.6% | IGROV1 ovarian 10.9% | OVCAR-3 ovarian 91.8% | HS 578T breast 86.9% | NCI/ADR-RES ovarian 110% | T-47D breast 90.5%

Oc1ccc(-c2nn(-c3ccccc3)cc2-c2nc3ccccc3s2)cc1
inactive: OVCAR-8 ovarian 93.5% | OVCAR-5 ovarian 108% | OVCAR-4 ovarian 86.2% | SK-OV-3 ovarian 99% | IGROV1 ovarian 80.9% | OVCAR-3 ovarian 85.3% | HS 578T breast 92.4% | NCI/ADR-RES ovarian 81.1% | T-47D breast 53%

COc1ccc(/C=C2\COc3ccc(O)c(O)c3C2=O)cc1OC
inactive: OVCAR-4 ovarian 30.1% | SK-OV-3 ovarian 40.2% | HS 578T breast 17.8%
active: OVCAR-8 ovarian 8.42% | OVCAR-5 ovarian -16.6% | IGROV1 ovarian -33.4% | OVCAR-3 ovarian -16.7% | NCI/ADR-RES ovarian 2.76% | T-47D breast -5.4%

COc1cc(Oc2cc(-c3cccnc3)ccc2NC(=O)Nc2ccc(F)cc2F)cc(OC)c1OC
inactive: RPMI-8226 leukemia 93.6% | OVCAR-5 ovarian 117% | OVCAR-4 ovarian 113% | SK-OV-3 ovarian 89.1% | IGROV1 ovarian 116% | HS 578T breast 99.9% | NCI/ADR-RES ovarian 95.2% | T-47D breast 71.5%

O=C(/C=C/c1cc2ccccc2[nH]c1=O)c1ccc(O)cc1
inactive: OVCAR-8 ovarian 22.3% | OVCAR-5 ovarian 78.6% | OVCAR-4 ovarian 62.9% | SK-OV-3 ovarian 39.8% | IGROV1 ovarian 53.8% | NCI/ADR-RES ovarian 36.4% | T-47D breast 66.1%
active: OVCAR-3 ovarian -18.8% | HS 578T breast -27.2%
